# Results: paper PMC5540273 (PLoS ONE, 2017)
# Values joined by “and” are separate entries in the source; they are usually repeats but may differ in a detail not shown here. Equal entries are not always repeated. Where two headings read alike, the source gives them in different places.
# Key:
# PRKCI = conditions: concentration: 1 μM, replicates: in singlicate, n = 1
# PRKCQ = conditions: concentration: 1 μM, replicates: in singlicate, n = 1
# PRKD1 = conditions: concentration: 1 μM, replicates: in singlicate, n = 1
# PRKD2 = conditions: concentration: 1 μM, replicates: in singlicate, n = 1
# PRKD3 = conditions: concentration: 1 μM, replicates: in singlicate; n = 1
# PRKG1 = conditions: concentration: 1 μM, replicates: in singlicate, n = 1
# PRKG2 = conditions: concentration: 1 μM, replicates: in singlicate, n = 1
# PRKR = tested on: T1, PRKR; conditions: concentration: 1 μM, replicates: in singlicate, n = 1
# T1 construct: gene EIF2AK2
# PRKX = conditions: concentration: 1 μM, replicates: in singlicate, n = 1
# PRP4 = conditions: concentration: 1 μM, replicates: in singlicate, n = 1
# PYK2 = tested on: T2, PYK2; conditions: concentration: 1 μM, replicates: in singlicate, n = 1
# T2 construct: gene PTK2B
# QSK = conditions: concentration: 1 μM, replicates: in singlicate, n = 1
# RAF1 = conditions: concentration: 1 μM, replicates: in singlicate, n = 1
# RET = conditions: concentration: 1 μM, replicates: in singlicate; n = 1
# RIOK1 = conditions: concentration: 1 μM, replicates: in singlicate, n = 1
# RIOK2 = conditions: concentration: 1 μM, replicates: in singlicate; n = 1
# RIOK3 = conditions: concentration: 1 μM, replicates: in singlicate; n = 1
# RIPK1 = conditions: concentration: 1 μM, replicates: in singlicate, n = 1
# RIPK2 = conditions: concentration: 1 μM, replicates: in singlicate, n = 1
# RIPK4 = conditions: concentration: 1 μM, replicates: in singlicate, n = 1
# 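Also: KINOMEscan kinase panel screen.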
smiles,measurement,setting,value
N#Cc1c(N2CCOCC2)sc(-c2ccn[nH]2)c1-c1ccc(Cl)cc1,%Inh,PRKCI,1%
same,%Inh,PRKCQ,11%
same,%Inh,PRKD1,0%
same,%Inh,PRKD2,0%
same,%Inh,PRKD3,16%
same,%Inh,PRKG1,0%
same,%Inh,PRKG2,8%
same,%Inh,PRKR,0%
same,%Inh,PRKX,12%
same,%Inh,PRP4,56%
same,%Inh,PYK2,0%
same,%Inh,QSK,0%
same,%Inh,RAF1,11%
same,%Inh,RET,0%
same,%Inh,RIOK1,0%
same,%Inh,RIOK2,0%
same,%Inh,RIOK3,0%
same,%Inh,RIPK1,6%
same,%Inh,RIPK2,0%
same,%Inh,RIPK4,35%
COc1cc2ncn(-c3cc(OCc4sccc4Cl)c(C(N)=O)s3)c2cc1OC [GSK448459],%Inh,PRKCI,10%
same,%Inh,PRKCQ,0%
same,%Inh,PRKD1,0%
same,%Inh,PRKD2,0%
same,%Inh,PRKD3,0%
same,%Inh,PRKG1,14%
same,%Inh,PRKG2,13%
same,%Inh,PRKR,0%
same,%Inh,PRKX,0%
same,%Inh,PRP4,26%
same,%Inh,PYK2,0%
same,%Inh,QSK,7%
same,%Inh,RAF1,12%
same,%Inh,RET,26%
same,%Inh,RIOK1,91.8%
same,%Inh,RIOK2,13%
same,%Inh,RIOK3,61%
same,%Inh,RIPK1,0%
same,%Inh,RIPK2,3%
same,%Inh,RIPK4,15%
CC(C)(CN)c1nc(-c2ccc(Cl)c(O)c2)c(-c2ccncc2)[nH]1.O=C(O)C(F)(F)F [SB-477794],%Inh,PRKCI; 1 µM,97.5% and 97.8%
same,%Inh,PRKCQ; 1 µM,75% and 76%
same,%Inh,PRKD1; 1 µM,92.4% and 93.9%
same,%Inh,PRKD2; 1 µM,89% and 91.8%
same,%Inh,PRKD3,100%
same,%Inh,PRKG1; 1 µM,0% and 20%
same,%Inh,PRKG2; 1 µM,0% and 10%
same,%Inh,PRKR; 1 µM,0% and 12%
same,%Inh,PRKX; 1 µM,21% and 22%
same,%Inh,PRP4; 1 µM,69% and 33%
same,%Inh,PYK2; 1 µM,0% and 17%
same,%Inh,QSK; 1 µM,91.5% and 86%
same,%Inh,RAF1; 1 µM,98.5% and 95.1%
same,%Inh,RET,99.9%
same,%Inh,RIOK1; 1 µM,0% and 1%
same,%Inh,RIOK2,0%
same,%Inh,RIOK3,0%
same,%Inh,RIPK1; 1 µM,2% and 0%
same,%Inh,RIPK2; 1 µM,92.7% and 90%
same,%Inh,RIPK4; 1 µM,36% and 5%
Nc1nc(-c2ccc3c(N)n[nH]c3c2)cc(N2CCCC2)n1 [GSK2227430],%Inh,PRKCI,0%
same,%Inh,PRKCQ,18%
same,%Inh,PRKD1,0%
same,%Inh,PRKD2,0%
same,%Inh,PRKD3,13%
same,%Inh,PRKG1,0%
same,%Inh,PRKG2,75%
same,%Inh,PRKR,0%
same,%Inh,PRKX,1%
same,%Inh,PRP4,46%
same,%Inh,PYK2,20%
same,%Inh,QSK,0%
same,%Inh,RAF1,0%
same,%Inh,RET,0%
same,%Inh,RIOK1,48%
same,%Inh,RIOK2,2%
same,%Inh,RIOK3,56%
same,%Inh,RIPK1,0%
same,%Inh,RIPK2,0%
same,%Inh,RIPK4,11%
CCCCCc1nc2c(N)ncnc2n1CCCCC [SKF-97255],%Inh,PRKCI,8%
same,%Inh,PRKCQ,0%
same,%Inh,PRKD1,0%
same,%Inh,PRKD2,0%
same,%Inh,PRKD3,0%
same,%Inh,PRKG1,0%
same,%Inh,PRKG2,0%
same,%Inh,PRKR,0%
same,%Inh,PRKX,0%
same,%Inh,PRP4,3%
same,%Inh,PYK2,21%
same,%Inh,QSK,7%
same,%Inh,RAF1,11%
same,%Inh,RET,0%
same,%Inh,RIOK1,0%
same,%Inh,RIOK2,0%
same,%Inh,RIOK3,0%
same,%Inh,RIPK1,0%
same,%Inh,RIPK2,22%
same,%Inh,RIPK4,7%
